Assay results taken from PubChem BioAssay AID436 (Emory University Molecular Libraries Screening Center, 2006).
Among all 72,000 compounds or so, about 350 (0.49%) were called active.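 Rule for the calls: active = activity remaining at or below 50% of control, provided the compound also passes the data quality filters; inactive = the rest, including low values that fail the filters.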 The full list was thinned out, with actives kept by preference.

biological target: Ubiquitin carboxyl-terminal hydrolase BAP1 (Homo sapiens) (UniProt Q92560); assay: BAP1 ubiquitin hydrolase activity blockers – biochemical, Ub-AMC fluorescence, kinetic, primary screen (AID 436); conditions: recombinant BAP1, Ub-AMC hydrolysis fluorescence kinetic; at 20 µM; hits give low values;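 note: 100% = DMSO wells rate and 0% = substrate alone blank rate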
Sequence (Q92560 whole entry, looked up): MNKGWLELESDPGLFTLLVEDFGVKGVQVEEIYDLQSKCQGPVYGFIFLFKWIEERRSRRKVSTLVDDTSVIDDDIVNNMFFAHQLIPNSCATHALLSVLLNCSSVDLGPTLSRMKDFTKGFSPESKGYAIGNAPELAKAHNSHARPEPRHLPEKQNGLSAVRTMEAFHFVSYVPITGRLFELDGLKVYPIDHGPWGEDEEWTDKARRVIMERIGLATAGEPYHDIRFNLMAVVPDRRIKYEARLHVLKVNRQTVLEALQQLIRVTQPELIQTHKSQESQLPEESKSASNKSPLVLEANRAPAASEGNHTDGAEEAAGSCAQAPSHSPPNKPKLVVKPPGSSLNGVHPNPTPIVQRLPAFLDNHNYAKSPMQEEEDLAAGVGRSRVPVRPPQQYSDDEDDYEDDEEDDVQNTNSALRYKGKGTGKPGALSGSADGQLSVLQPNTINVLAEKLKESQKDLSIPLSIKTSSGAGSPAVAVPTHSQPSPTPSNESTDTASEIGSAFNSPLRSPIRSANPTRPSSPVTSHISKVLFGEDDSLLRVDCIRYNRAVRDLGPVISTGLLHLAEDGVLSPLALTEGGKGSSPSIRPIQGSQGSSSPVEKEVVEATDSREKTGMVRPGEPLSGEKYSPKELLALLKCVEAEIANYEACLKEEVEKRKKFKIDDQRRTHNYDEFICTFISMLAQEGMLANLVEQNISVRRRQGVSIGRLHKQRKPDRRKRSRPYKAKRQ

SMILES	activity remaining (% of control)
CCC(C)(C)n1nnnc1C(c1cccs1)N1CCN(Cc2ccccc2)CC1 (centres undefined)	85.8% (inactive)
FC(F)(F)c1nnc2sc(-c3ccco3)nn12	92.7% (inactive)
CCOC(=O)c1c(N=c2oc3ccccc3cc2C(=O)Nc2ccc(F)cc2)sc(C)c1C	63.1% (inactive)
CCc1ccc(OC(=O)c2cc3cc(Br)ccc3oc2=O)cc1	80.8% (inactive)
CC(=O)NC(=O)c1cc2cc(Cl)ccc2oc1=Nc1ccc(C#N)cc1	84.2% (inactive)
CC(C)(C)C(=O)Nc1ccc(C(=O)Nc2nccs2)cc1	63.4% (inactive)
Fc1ccc2nc(Nc3nc4c(s3)CCCC4)sc2c1	43.8% (active)
N#Cc1c(/N=C/N2CCCC2)oc(-c2ccccc2)c1-c1ccccc1	41.5% (active)
CCCOC(=O)c1cccc(NC(=O)COc2cccc(Cl)c2)c1	91.3% (inactive)
CCC(c1nnnn1C1CCCC1)N(Cc1cccs1)Cc1cc2cccc(C)c2[nH]c1=O (centres undefined)	49.7% (active)
O=C(c1ccccc1)N1CCN(c2ccc([N+](=O)[O-])cc2F)CC1	64.8% (inactive)
CCc1ccc2oc(-c3cccc(NC(=O)c4ccccc4Br)c3)nc2c1	56.4% (inactive)
N#Cc1cccc2c1-c1ccc([N+](=O)[O-])cc1C2=O	96.3% (inactive)
CCOc1c([N+](=O)[O-])c(=O)oc2ccccc12	111% (inactive)
Cc1cc(=O)oc2cc(OC(=O)c3ccc([N+](=O)[O-])cc3Cl)ccc12	479% (inactive)
CCOC(=O)c1sc(NC(=O)c2cc(Cl)ccc2[N+](=O)[O-])nc1C	56.8% (inactive)
Cc1nc(-c2ccc(NC(=O)c3cccc(Br)c3)cc2)cs1	162% (inactive)
COc1ccc(-c2nc3cc(C)ccc3o2)cc1N=Cc1cccc(OC)c1O	160% (inactive)
CNc1nonc1C(=O)O	154% (inactive)
O=C(Nc1nc2ccccc2s1)C1CC(=O)N(c2ccccc2Cl)C1 (centres undefined)	204% (inactive)
COc1ccc(-c2csc(NC(=O)c3ccc(S(=O)(=O)N4CC(C)CC(C)C4)cc3)n2)cc1C (centres undefined)	92.9% (inactive)
COc1cc(C2CC(=O)Nc3c2cc(Br)c2ccccc32)cc(Br)c1OC (centres undefined)	57.5% (inactive)
CCN(CC)c1ccc2cc(-c3nc4ccc(Cl)cc4[nH]3)c(=O)oc2c1	278% (inactive)
COc1cccc(NC(=O)c2ccc(N(Cc3ccccc3)S(C)(=O)=O)cc2)c1	89.5% (inactive)

SMILES	activity remaining (% of control)
COC(=O)c1ccc(C(=O)Nc2cccc3c2C(=O)c2ccccc2C3=O)cc1	177% (inactive)
COc1cccc(NS(=O)(=O)c2ccc3[nH]cc(C(=O)NCCCOC(C)C)c(=O)c3c2)c1	79.5% (inactive)
COC(=O)C1=C(C)NC2=C(C(=O)CC(C)(C)C2)C1c1cccc(O)c1 (centres undefined)	58.1% (inactive)
COc1ccc(C(=O)n2nnc3ccccc32)cc1	95.3% (inactive)
COc1ccc(-n2nc3cc(C)c(NC(=O)c4ccc(Br)o4)cc3n2)cc1	63% (inactive)
CC(C)(C)c1ccc(C(=O)Nc2nnc(Cc3ccc(F)cc3)s2)cc1	75.1% (inactive)
NC(=O)c1c(NC(=O)c2ccc(Oc3ccccc3)cc2)sc2c1CCCCC2	77.2% (inactive)
Cc1ccc(S(=O)(=O)Nc2cccc(F)c2)cc1C(=O)O	98.5% (inactive)
S=c1[nH]nc(COc2ccccc2)o1	52.5% (inactive)
COc1ccc(C2C(N3C(=O)c4cccc([N+](=O)[O-])c4C3=O)C(=O)N2c2ccc(C)c(C)c2)cc1OC (centres undefined)	85.8% (inactive)
CCOC(=O)c1c(C)oc2ccc(N(C(=O)c3ccccc3)S(=O)(=O)c3ccc(Cl)c([N+](=O)[O-])c3)cc12	71% (inactive)
COc1ccc(N2C(=O)CSC2c2cc(Br)ccc2OC)cc1 (centres undefined)	80.4% (inactive)
CCOc1ccc(CN(Cc2ccco2)C(c2cccs2)c2nnnn2C(C)(C)C)cc1 (centres undefined)	36.6% (active)
CCOc1ccc(Nc2cc(C)nc3ncnn23)cc1	112% (inactive)
O=C1CC(Nc2ccc3ccccc3c2)C(=O)N1c1ccccc1 (centres undefined)	163% (inactive)
Cc1cccc2cc(CN(Cc3cccs3)C(c3nnnn3C3CCCC3)C(C)C)c(=O)[nH]c12 (centres undefined)	57.3% (inactive)
CC(=O)c1cccc(S(=O)(=O)N2CCC(n3nnc4cc(F)ccc43)CC2)c1	84.8% (inactive)
COc1ccc(C(=O)Nc2nc3c(ccc4ccccc43)s2)c(OC)c1	480% (inactive)
O=C(Nc1ccc(-c2nc3ccccc3o2)cc1)c1ccc(S(=O)(=O)N2CCCCC2)cc1	288% (inactive)
CCOC(=O)c1sc(NC(=O)C(CC)Sc2nccn2C)nc1C (centres undefined)	90.3% (inactive)
CC(=O)NC12CC3CC(C1)CC(c1ccc([N+](=O)[O-])cc1)(C3)C2	70.3% (inactive)
CCCCOC(=O)C1=C(C)NC2=C(C(=O)CCC2)C1c1ccc(OCC)c(OC)c1 (centres undefined)	72.5% (inactive)
COc1ccc(Cn2c(NCCO)nc3c2c(=O)n(C)c(=O)n3C)cc1	103% (inactive)
Cn1c(SCC(=O)c2ccc(Cl)cc2)nc2c1c(=O)[nH]c(=O)n2C	112% (inactive)

SMILES	activity remaining (% of control)
Cc1c(Cc2ccccc2)c(=O)oc2c(C)c(OC(C)C)ccc12	64.3% (inactive)
Nc1nnc(-c2ccccc2SCc2ccc(F)cc2)s1	68.2% (inactive)
O=c1c2ccccc2nc(CSc2nnnn2-c2ccccc2)n1-c1ccccc1	37.5% (active)
O=C(Oc1ccc2ccccc2c1Br)c1ccncc1	56.6% (inactive)
COc1ccc(OC)c(NC(=O)c2cc(Cl)ccc2[N+](=O)[O-])c1	90.2% (inactive)
COc1ccc(C(=O)Nc2cccc(C)n2)cc1[N+](=O)[O-]	80.8% (inactive)
C=CCn1c2ccccc2c2nnc(SC(CC)C(=O)Nc3nc(C)c(C(=O)OCC)s3)nc21 (centres undefined)	42% (active)
O=c1oc2ccccc2cc1-c1nnc(-c2ccccc2)o1	380% (inactive)
CCOc1ccccc1NC(=O)c1c(NC(=O)c2cccs2)sc2c1CCC(C)C2 (centres undefined)	92.6% (inactive)
Cc1ccc2nc(NC(=O)c3ccccc3[N+](=O)[O-])sc2c1	91.2% (inactive)
Cc1cccc(C(C)C)c1NC(=O)c1ccco1	233% (inactive)
Cc1nnc2sc(-c3ccco3)nn12	63.2% (inactive)
COc1ccc2cc(C(=O)Nc3cccc(C(F)(F)F)c3)c(=N)oc2c1	72.3% (inactive)
COc1ccc(CCNC(=O)c2cccc([N+](=O)[O-])c2C)cc1	86.2% (inactive)
O=C1NCCCC1C1=NC(CO)(CO)CO1 (centres undefined)	82.8% (inactive)
Cn1c(=O)[nH]c(=O)c2c1nc(N1CCOCC1)n2CCO	159% (inactive)
CCOc1ccc(C(=O)Nc2cccc(C(=O)Nc3cccc4ccccc34)c2)cc1[N+](=O)[O-]	71.1% (inactive)
NC(=O)c1ccccc1NC(=O)COc1ccc([N+](=O)[O-])cc1	138% (inactive)
COc1ccc(C=Nc2sc(C)c(C)c2C#N)cc1	103% (inactive)
CCOc1ccc(C(=O)Nc2ccc3c(c2)oc2ccccc23)cc1	144% (inactive)
Cc1ccccc1C(=O)Nc1ccc(C(=O)Nc2cccc(C(F)(F)F)c2)cc1	194% (inactive)
CCCCOc1ccc(C(=O)Nc2nc3ccc4nc(C)sc4c3s2)cc1	167% (inactive)
Cc1ccc[n+](CC(=O)c2ccc(Cl)cc2)c1C	57.4% (inactive)
C[n+]1ccccc1C=Cc1ccccc1	120% (inactive)

SMILES	activity remaining (% of control)
CC1=C(C(=O)OCc2ccccc2)C(c2ccccc2I)NC(=O)N1C (centres undefined)	104% (inactive)
COC(=O)C1=C(C)Nc2nnnn2C1c1ccccc1 (centres undefined)	171% (inactive)
CCn1c(N2CCCC2)nc2c1c(=O)n(C)c(=O)n2C	117% (inactive)
CC1=C(C(=O)OC(C)C)C(c2ccc(O)c([N+](=O)[O-])c2)C2=C(CCCC2=O)N1 (centres undefined)	90.5% (inactive)
Cn1c(C#CC(C)(C)O)cc2ccccc21	106% (inactive)
CCC(=O)OCC1OC(n2ccc(=O)[nH]c2=O)CC1OC(=O)CC (centres undefined)	130% (inactive)
O=C(Nc1cccnc1)c1ccc(Cl)c([N+](=O)[O-])c1	66% (inactive)
Cc1cc(Br)ccc1N1C(=O)C2CCCCC2C1=O (centres undefined)	93.8% (inactive)
Cc1ccc(S(=O)(=O)CCc2nnc(NC(=O)c3ccc(C(C)(C)C)cc3)s2)cc1	50.6% (inactive)
Cc1ccc(S(=O)(=O)N(CC(O)CN2C(=O)NC(C)(C)C2=O)c2cccc([N+](=O)[O-])c2)cc1 (centres undefined)	74.1% (inactive)
O=c1[nH]nc(SCc2ccc(Cl)cc2)c(=O)[nH]1	64.4% (inactive)
CC(=O)CCN1C(=O)C(=O)c2ccccc21	83.2% (inactive)
O=C(Nc1nnc(CCS(=O)(=O)c2ccc3ccccc3c2)s1)c1ccc(F)cc1	64.8% (inactive)
Cc1ccc2cccc(NC(=O)C34CC5CC(CC(C5)C3)C4)c2n1	149% (inactive)
CC1=C(C(=O)OCCc2ccccc2)C(c2ccc([N+](=O)[O-])cc2)NC(=O)N1C (centres undefined)	72.8% (inactive)
O=c1[nH]c2cc(Cl)ccc2c(-c2ccccc2)c1Sc1ncn[nH]1	98.9% (inactive)
CC(C)(C)n1nnnc1C(c1cccs1)N(Cc1cccnc1)CC1CCCO1 (centres undefined)	80.9% (inactive)
O=C(CSc1nc2sc3c(c2c(=O)[nH]1)CCCC3)NCc1ccccn1	170% (inactive)
COc1ccc(-n2nc3c(c2NC(=O)Cc2ccccc2)CSC3)cc1	73.5% (inactive)
Cc1ccc(OCC(=O)Nc2ccc(C)c(Cl)c2)cc1C	81.6% (inactive)
CC(C)C(=O)Nc1c2c(nn1-c1ccc(Cl)cc1)CSC2	73.6% (inactive)
COc1ccc(NC(=O)c2cc3ccccc3oc2=O)cc1Cl	75.5% (inactive)
